# TcdB GH inh: inhibitors of Clostridioides difficile toxin B glycohydrolase; P18177; TcdB glycohydrolase enzymatic assay, plate reader; inhibition, % at 9.99 µM; actives 0.24% (n = 350,000); in the data active = inhibition above about 10%
# Target sequence (P18177 whole entry, looked up): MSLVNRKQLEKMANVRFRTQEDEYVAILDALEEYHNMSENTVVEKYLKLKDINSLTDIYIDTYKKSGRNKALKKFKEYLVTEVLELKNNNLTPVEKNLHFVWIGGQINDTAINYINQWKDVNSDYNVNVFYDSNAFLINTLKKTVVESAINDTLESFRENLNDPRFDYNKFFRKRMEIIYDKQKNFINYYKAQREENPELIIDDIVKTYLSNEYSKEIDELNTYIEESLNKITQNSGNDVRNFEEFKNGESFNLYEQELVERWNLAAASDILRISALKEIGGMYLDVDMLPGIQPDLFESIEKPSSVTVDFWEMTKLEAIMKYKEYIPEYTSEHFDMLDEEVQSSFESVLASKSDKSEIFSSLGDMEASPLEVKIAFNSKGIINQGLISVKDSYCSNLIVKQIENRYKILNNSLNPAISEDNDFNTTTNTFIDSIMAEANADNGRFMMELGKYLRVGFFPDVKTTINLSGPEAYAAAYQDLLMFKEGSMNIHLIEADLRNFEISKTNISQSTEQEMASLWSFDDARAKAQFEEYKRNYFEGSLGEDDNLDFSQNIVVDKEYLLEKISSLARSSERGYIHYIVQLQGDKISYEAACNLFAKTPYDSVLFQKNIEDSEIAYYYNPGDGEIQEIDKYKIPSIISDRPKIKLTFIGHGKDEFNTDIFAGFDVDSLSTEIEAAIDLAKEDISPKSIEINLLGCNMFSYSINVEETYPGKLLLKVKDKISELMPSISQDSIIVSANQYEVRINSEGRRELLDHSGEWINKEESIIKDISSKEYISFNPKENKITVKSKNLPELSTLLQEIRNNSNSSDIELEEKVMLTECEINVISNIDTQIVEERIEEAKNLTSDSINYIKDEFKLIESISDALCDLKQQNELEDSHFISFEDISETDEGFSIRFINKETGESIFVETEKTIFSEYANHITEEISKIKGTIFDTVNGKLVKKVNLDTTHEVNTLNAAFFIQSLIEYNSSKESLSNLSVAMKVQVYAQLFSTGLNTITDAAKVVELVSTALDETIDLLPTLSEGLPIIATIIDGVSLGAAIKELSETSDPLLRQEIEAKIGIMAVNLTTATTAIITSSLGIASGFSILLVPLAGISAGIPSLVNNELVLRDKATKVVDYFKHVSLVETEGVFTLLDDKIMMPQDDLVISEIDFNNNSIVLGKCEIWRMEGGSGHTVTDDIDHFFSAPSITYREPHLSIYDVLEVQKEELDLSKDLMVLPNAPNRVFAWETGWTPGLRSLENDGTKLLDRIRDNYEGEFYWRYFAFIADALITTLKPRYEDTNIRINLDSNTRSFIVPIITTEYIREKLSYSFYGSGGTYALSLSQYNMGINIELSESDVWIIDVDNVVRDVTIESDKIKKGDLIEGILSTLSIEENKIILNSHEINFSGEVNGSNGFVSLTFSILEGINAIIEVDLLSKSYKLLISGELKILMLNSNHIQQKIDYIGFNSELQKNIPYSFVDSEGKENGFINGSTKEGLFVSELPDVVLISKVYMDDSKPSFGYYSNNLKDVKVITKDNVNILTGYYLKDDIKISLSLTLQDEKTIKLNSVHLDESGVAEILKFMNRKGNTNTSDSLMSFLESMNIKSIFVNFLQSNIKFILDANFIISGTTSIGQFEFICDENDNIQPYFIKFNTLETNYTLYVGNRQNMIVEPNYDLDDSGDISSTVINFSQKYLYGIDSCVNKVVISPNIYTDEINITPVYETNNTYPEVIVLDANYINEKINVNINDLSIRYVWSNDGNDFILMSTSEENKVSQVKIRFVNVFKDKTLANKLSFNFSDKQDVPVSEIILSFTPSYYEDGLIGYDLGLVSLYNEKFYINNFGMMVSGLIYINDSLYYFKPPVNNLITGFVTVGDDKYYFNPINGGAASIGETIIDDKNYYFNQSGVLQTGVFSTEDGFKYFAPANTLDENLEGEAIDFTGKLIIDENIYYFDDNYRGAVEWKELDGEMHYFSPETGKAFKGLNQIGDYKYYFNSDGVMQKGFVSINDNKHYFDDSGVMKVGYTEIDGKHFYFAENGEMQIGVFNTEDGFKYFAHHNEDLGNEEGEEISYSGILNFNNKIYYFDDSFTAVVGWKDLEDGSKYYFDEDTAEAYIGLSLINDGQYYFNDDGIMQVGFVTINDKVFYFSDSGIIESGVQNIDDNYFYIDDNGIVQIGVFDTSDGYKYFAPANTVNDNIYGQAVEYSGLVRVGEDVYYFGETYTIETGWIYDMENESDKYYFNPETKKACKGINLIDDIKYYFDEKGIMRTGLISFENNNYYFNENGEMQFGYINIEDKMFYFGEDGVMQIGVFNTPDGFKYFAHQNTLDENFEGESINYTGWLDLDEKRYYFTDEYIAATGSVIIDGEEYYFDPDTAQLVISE
# Anthrax LF inh2: inhibitors of Bacillus anthracis lethal factor protease. P15917. multiplex microsphere protease cleavage assay, LF. inhibition, % at 10 µM. actives 0.12% (n = 360,000); also: plate controls were buffer without enzyme for full effect and enzyme alone for no effect
# BoNT-A LC inh2: BoNT A light chain protease inhibition; multiplex microsphere protease substrate cleavage, flow cytometry; inhibition, % at 10 µM; actives 0.17% (n = 360,000); also: plate controls were buffer without enzyme for full effect and enzyme alone for no effect
# BoNT F protease: inhibitors of Botulinum neurotoxin F light chain protease. Multiplex microsphere protease cleavage assay, flow cytometry. inhibition, % at 10 µM. actives 0.22% (n = 360,000); in the data active = inhibition above about 35%, passing the limit was not always enough; inconclusive = no clear call, values can overlap the other calls; also: plate controls were buffer without enzyme for full effect and enzyme alone for no effect
# Bead autofluor: flagged as autofluorescent in microsphere protease counterscreen | compound autofluorescence counterscreen, microsphere flow cytometry; stronger effect = higher value | AID 624483 | actives 3.1% (n = 360,000) | fluorescence intensity (test concentration not listed); in the data active = fluorescence intensity above about 16000; inconclusive = no clear call, values can overlap the other calls
# * marks the source's active call; other numbers are inactive results; ? = inconclusive; nt = not tested or not shown. This is one part of a sample in which hits are shown more often than they occur. Rule as the data show it, unless noted: active = inhibition above about 30%; inconclusive = no clear call, values can overlap the other calls; inactive = below that.
SMILES,TcdB GH inh,Anthrax LF inh2,BoNT-A LC inh2,BoNT F protease,Bead autofluor
COC(=O)Nc1ccc(=O)n(Cc2c(Cl)cccc2Cl)c1,nt,-1.8,-1.3,-7.1,23829*
CSc1nsc(SCC(=O)Nc2cccc(C(C)=O)c2)n1,nt,0.2,2.4,2.5,21617*
O=C(CN1C(=O)CCC1=O)NNc1ccc2ccccc2c1,82.3*,-4.1,-0.2,-4.8,4543
CC1(C)CC(=O)c2c(O)cc(O)cc2O1,nt,-5.3,0.4,-3.0,22477*
CCC1(C)Cc2c(sc3nnn(CC(=O)Nc4ccccc4)c(=O)c23)CO1 (stereo unspecified),0.3,-7.6,?,2.4,15796
COCCOC(=O)c1c(C)oc2ccc(OC(=O)COc3c(F)c(F)c(F)c(F)c3F)cc12,nt,-1.4,1.9,6.0,22277*
CO[C@@H]1CN(C)C(=O)c2ccc(NC(C)=O)cc2OC[C@@H](C)N(C(=O)C2CC2)C[C@@H]1C,0.4,nt,nt,nt,nt
CN1C(=O)c2cc(NC(=O)c3cnccn3)ccc2OC[C@@H]2O[C@H](CC(=O)O)CC[C@H]21,1.1,nt,nt,nt,nt
C[C@@H]1CCCCO[C@H](CN(C)Cc2ccc3c(c2)OCO3)[C@H](C)CN([C@@H](C)CO)C(=O)c2cc(NC(=O)NC3CCCCC3)ccc2O1,1.6,nt,nt,nt,nt
C[C@H]1CN([C@@H](C)CO)C(=O)c2cc(NC(=O)CCC(F)(F)F)ccc2O[C@@H]1CN(C)C(=O)Nc1ccccc1,-6.3,nt,nt,nt,nt
Cc1ccc2[nH]cc(CCNC(=O)Nc3ccccc3)c2c1,nt,-0.5,-3.0,-6.7,21739*
CCOC(=O)c1cc(=O)n(Cc2ccccc2C)c2ccccc12,1.3,-1.3,-0.3,0.2,20854*
CCOC(=O)c1sc(NC(=O)CSc2nnc(C)s2)c(C(=O)OCC)c1C,nt,-0.1,1.1,2.0,22787*
Cc1ccc(-c2nc(CSCC(=O)N3CCCC3)c(C)o2)cc1,nt,-3.7,-3.1,-4.0,23517*
c1cc2c(cc1C1=Nn3c(nnc3C3CCCCC3)SC1)OCO2,nt,0.8,-0.9,2.7,9925
COc1cccc(CNC(=O)C[C@H]2CC[C@@H](NC(=O)C3CCOCC3)[C@@H](CO)O2)c1,-0.6,nt,nt,nt,nt
O=C(NC[C@@H]1CC[C@@H]2[C@@H](CN2S(=O)(=O)c2ccccc2[N+](=O)[O-])O1)C1CCOCC1,-5.3,nt,nt,nt,nt
CCCNC(=O)N1[C@H](CO)[C@H](c2ccccc2-c2ccc(OC)cc2)[C@@H]1C#N,0.5,nt,nt,nt,nt
Cc1cc(C)cc(NC(=O)N2CCC(c3nc4ccccc4o3)CC2)c1,nt,-1.2,-1.7,-2.7,20562*
COc1ccc(NC(=O)NC2CCN(C(C)C)CC2)c(OC)c1,nt,-5.9,?,-0.1,16455*
CCC(C)NC(=O)COC(=O)c1cc([N+](=O)[O-])ccc1Sc1nc(C)cs1 (stereo unspecified),nt,1.1,-0.3,3.9,2864
CO/N=C/NC(=O)c1cn(-c2ccc(F)cc2)c(=O)c2ccccc12,nt,-4.5,-1.2,-2.4,16209*
CC(C)(C(=O)c1ccccc1)/[N+]([O-])=C/c1ccc(Br)cc1,0.7,-3.7,2.8,6.7,22272*
CC(=O)Nc1ccc(N(C(=O)Cc2c[nH]c3ccccc23)C(C(=O)NC2CCCCC2)c2ccco2)cc1 (stereo unspecified),nt,0.7,0.4,2.6,2129
CCOC(=O)c1nc(C)n(-c2cc(OC)c(Cl)cc2Cl)n1,0.0,-6.8,-0.4,-3.1,4685
SMILES,TcdB GH inh,Anthrax LF inh2,BoNT-A LC inh2,BoNT F protease,Bead autofluor
COc1ncnc2c1oc1nc(CC(C)C)c3c(c12)CC(C)(C)OC3,nt,-5.0,-0.2,-2.1,23399*
O=C1c2ccccc2C(=O)N1CC1CCN(Cc2ccc(OCCO)cc2)CC1,-2.5,nt,nt,nt,nt
O=C(Nc1ccc(Br)cc1)c1ccc(F)c(S(=O)(=O)N2CCN(c3ccccn3)CC2)c1,0.9,-4.8,0.0,3.0,4020
CCOC(=O)COc1ccccc1/C=C1\NC(=O)NC1=O,1.3,2.2,-0.3,0.4,4868
O=C(CSc1ccccc1C(=O)O)Nc1cccc(C(=O)O)c1,nt,0.4,?,3.2,21124*
Cn1c(SCC(=O)N/N=C/C=C/c2ccccc2[N+](=O)[O-])nc2ccccc21,0.3,-0.7,-0.8,-2.8,2441
Cc1cc(C(=O)N2CCC3(CC2)OCCO3)cs1,nt,0.9,?,-4.1,21544*
CCc1cc2c(SCC(=O)O)ncnc2s1,0.0,-1.7,?,-14.1,18901*

# From PubChem BioAssay
